Assay outcomes deposited in PubChem BioAssay by several laboratories.
CYP2C9 inhib: inhibitors of human CYP2C9; CYP2C9 Supersomes, luciferin-H conversion, luminescence; inhibition, % at 5 µM; actives 20% (n = 96,000);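 active means blocking of liver enzyme CYP2C9 beyond about 50% at 5 µM, limit read from the data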
Target sequence (P11712 whole entry, looked up): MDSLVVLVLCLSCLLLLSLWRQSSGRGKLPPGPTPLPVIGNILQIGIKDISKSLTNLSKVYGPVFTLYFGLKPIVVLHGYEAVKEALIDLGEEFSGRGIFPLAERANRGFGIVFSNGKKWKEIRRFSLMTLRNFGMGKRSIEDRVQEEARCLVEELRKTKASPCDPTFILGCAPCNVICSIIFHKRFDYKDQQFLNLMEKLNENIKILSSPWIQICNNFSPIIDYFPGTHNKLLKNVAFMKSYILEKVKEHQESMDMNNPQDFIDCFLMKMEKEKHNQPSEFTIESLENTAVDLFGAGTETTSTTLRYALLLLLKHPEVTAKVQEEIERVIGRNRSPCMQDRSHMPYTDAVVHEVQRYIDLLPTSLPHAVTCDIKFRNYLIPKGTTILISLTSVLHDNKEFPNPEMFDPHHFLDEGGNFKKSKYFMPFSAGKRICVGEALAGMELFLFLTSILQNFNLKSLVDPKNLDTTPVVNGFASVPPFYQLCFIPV
CYP2C19 activ: cytochrome P450 2C19 (human) activation | AID 1025 | activation factor at 5 µM | P33261 | 96,000 tested, under 10 active | recombinant CYP2C19, luciferin-H EGE luminescence; stronger effect = higher value; 0 = fully inhibited enzyme, 1 = untreated enzyme;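 active means activation factor of at least 2 at 5 µM in the primary screen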;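 further: 0 = wells with 2.5 mM tranylcypromine and 1 = vehicle-only wells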
Cav32 inh: human Cav3.2 channel inhibition, primary screen; O95180; Cav3.2-expressing cells, Fluo-4 calcium fluorescence FDSS; stronger effect = lower value; B-score at 10 µM; actives 4% (n = 100,000); AID 449739;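 active means single-dose well whose peak fluorescence ratio is a statistical outlier from its plate by either plate-standardised score or position-corrected B-score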
CYP2C9 activ: CYP2C9 (human) activation; recombinant CYP2C9, luciferin-H conversion, luminescence; stronger effect = higher value; factor 1 = untreated enzyme, 0 = blocked; activation factor at 5 µM; actives 1.4% (n = 96,000);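 active means activation factor of 2 or more for CYP2C9 at a 5 µM dose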;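 further: 0 = sulfaphenazole-blocked wells and 1 = vehicle-only wells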
CYP2C19 inh: blocks human cytochrome P450 2C19 | P33261 | CYP2C19 Supersomes, luciferin-H EGE luminescence, 30 min | inhibition, % at 5 µM | actives 21% (n = 96,000) | AID 778;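 active means CYP2C19 inhibition above a set limit at 5 µM in the primary screen, cut at about 50% in these data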;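 further: plate controls were negative control wells for no effect and 2.5 mM tranylcypromine positive control for full effect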
An asterisk follows results filed as active. In the library only some 27% were active in any assay of this set; here they are far more common.

`N#CC1=C(N)OC2=C(C(=O)CCC2)C1c1ccccc1` (centres undefined) gave CYP2C9 inhib 13, CYP2C19 activ 0.8, Cav32 inh -0.92, CYP2C9 activ 0.9 and CYP2C19 inh 19.
`Cc1cc(C)n(-c2nc3c(c(=O)[nH]c(=O)n3C)n2CC(O)COc2ccccc2)n1` (centres undefined) gave CYP2C9 inhib 14, CYP2C19 activ 0.8, Cav32 inh 0.71, CYP2C9 activ 0.9 and CYP2C19 inh 25.
CCOC(Cn1c(-c2ccc(OC)cc2)nc2ccccc21)OCC was read as CYP2C9 inhib 86*, CYP2C19 activ 0.5, Cav32 inh -0.24, CYP2C9 activ 0.1 and CYP2C19 inh 50.
COc1ccc(-c2noc(C3CCCN(S(=O)(=O)c4ccc(C)c(Cl)c4)C3)n2)cc1OC (centres undefined) was read as CYP2C9 inhib 57*, CYP2C19 activ 0.3, Cav32 inh -2.3, CYP2C9 activ 0.4 and CYP2C19 inh 68*.
For COc1ccc(NC(=O)CSc2nc(N3CCCCC3)nc(N3CCCCC3)n2)cc1 the results were CYP2C9 inhib -8, CYP2C19 activ 1.1, Cav32 inh 1.1, CYP2C9 activ 1.1 and CYP2C19 inh -9.
Nn1c(SCC(=O)N2CCCCC2)nnc1-c1ccncc1 was read as CYP2C9 inhib 5, CYP2C19 activ 0.9, Cav32 inh 0.2, CYP2C9 activ 0.9 and CYP2C19 inh 14.
For COc1ccc(NC(=O)c2cc(C(C)C)on2)c(OC)c1 the results were CYP2C9 inhib -184, CYP2C19 activ 0.6, Cav32 inh -1.1, CYP2C9 activ 2.8* and CYP2C19 inh 39.
Screening C=CCn1c(CCC(=O)Nc2ccc(C)c(Cl)c2)nnc1SCC(=O)Nc1ccccc1C returned CYP2C9 inhib 64*, CYP2C19 activ 0.7, Cav32 inh -3.1, CYP2C9 activ 0.4 and CYP2C19 inh 30.
O=C(CN1C(=O)CCSc2ccccc21)Nc1cccc(F)c1 was read as CYP2C9 inhib 67*, CYP2C19 activ 0.2, Cav32 inh 0.084, CYP2C9 activ 0.3 and CYP2C19 inh 78*.
`COc1ccc(CNC(=O)C/C(C)=N/NC(=O)C(c2ccccc2)c2ccccc2)cc1` gave CYP2C9 inhib 56*, CYP2C19 activ 0.9, Cav32 inh -4.2*, CYP2C9 activ 0.4 and CYP2C19 inh 14.
`CCCc1n[nH]c2c1C(=O)CC(C)(C)C2` gave CYP2C9 inhib -7, CYP2C19 activ 1, Cav32 inh -0.014, CYP2C9 activ 1.1 and CYP2C19 inh 1.
Screening O=C(c1ccccc1)N1CCCC(c2nc3c(nnn3Cc3ccccc3)c(=O)[nH]2)C1 (centres undefined) returned CYP2C9 inhib 78*, CYP2C19 activ 0.8, Cav32 inh 0.27, CYP2C9 activ 0.2 and CYP2C19 inh 24.
For O=C(NCCC1=CCCCC1)C1CCN(S(=O)(=O)c2cnc[nH]2)CC1 the results were CYP2C9 inhib 96*, CYP2C19 activ 0.2, Cav32 inh -0.11, CYP2C9 activ 0 and CYP2C19 inh 78*.
For CCc1cc2c(=O)c(-n3cnc4ccccc43)coc2cc1O the results were CYP2C9 inhib -15, CYP2C19 activ 0.7, Cav32 inh 1.2, CYP2C9 activ 1.1 and CYP2C19 inh 34.
Cc1ccc(O)c(C(=O)c2cnn(-c3ccccc3)c2)c1 was read as CYP2C9 inhib -26, CYP2C19 activ 0.8, Cav32 inh -0.99, CYP2C9 activ 1.3 and CYP2C19 inh 23.
Screening C=CCNC(=O)C1CC(=O)N(c2ccc(OCC(=O)NCc3ccccc3)cc2)C1 (centres undefined) returned CYP2C9 inhib 19, CYP2C19 activ 1, Cav32 inh 1.3, CYP2C9 activ 0.8 and CYP2C19 inh -3.
O=C(Cn1cnc2ccccc2c1=O)NCc1ccc2c(c1)OCO2 was read as CYP2C9 inhib 8, CYP2C19 activ 0.9, Cav32 inh 0.075, CYP2C9 activ 0.9 and CYP2C19 inh 6.
For O=C(Nc1ccc2c(c1)ncn2C1CCCCC1)c1ccco1 the results were CYP2C9 inhib 18, CYP2C19 activ 0.9, Cav32 inh 0.21, CYP2C9 activ 0.8 and CYP2C19 inh 8.
For Cc1ccc(S(=O)(=O)Cc2ccc(C(=O)N3CCCC3)o2)cc1 the results were CYP2C9 inhib 19, CYP2C19 activ 0.4, Cav32 inh 0.74, CYP2C9 activ 0.8 and CYP2C19 inh 58*.
`Cn1c(NCC(O)CO)nc2c1c(=O)n(Cc1ccc(Cl)c(Cl)c1)c(=O)n2C` (centres undefined) gave CYP2C9 inhib 28, CYP2C19 activ 0.8, Cav32 inh 0.33, CYP2C9 activ 0.7 and CYP2C19 inh 15.
`CCc1ccc2oc(=O)cc(CN3CCOCC3)c2c1` gave CYP2C9 inhib 29, CYP2C19 activ 0.4, Cav32 inh 2.3, CYP2C9 activ 0.7 and CYP2C19 inh 65*.
O=C(OCc1nc2ccccc2s1)c1cccs1 was read as CYP2C9 inhib 11, CYP2C19 activ 0.8, Cav32 inh -5.2*, CYP2C9 activ 0.9 and CYP2C19 inh 17.
CCCCCCn1c(N2CCC(C(N)=O)CC2)nc2c1c(=O)n(C)c(=O)n2C was read as CYP2C9 inhib -4, CYP2C19 activ 0.9, Cav32 inh 1.4, CYP2C9 activ 1 and CYP2C19 inh 5.
CCCCOC(=O)Nc1cc(C(=O)OC)ccc1C(=O)OC was read as CYP2C9 inhib 23, CYP2C19 activ 0.8, Cav32 inh -2, CYP2C9 activ 0.8 and CYP2C19 inh 15.
Screening C/C=C(\C)c1nnc(NC(=O)c2ccco2)s1 returned CYP2C9 inhib 12, CYP2C19 activ 1, Cav32 inh 0.077, CYP2C9 activ 0.9 and CYP2C19 inh 3.
Screening Cn1c(N)c(C(=O)COC(=O)c2cc(C3CC3)nc3ccccc23)c(=O)n(Cc2ccccc2)c1=O returned Cav32 inh 0.13.
Screening COC(=O)c1ccc(NC(=O)Nc2ccc(F)cc2)cc1 returned CYP2C9 inhib 60*, CYP2C19 activ 0.5, Cav32 inh -3, CYP2C9 activ 0.4 and CYP2C19 inh 48.
For COc1cccc(CNC(=O)C2CCN(S(=O)(=O)c3c(C)nn(C)c3C)CC2)c1 the results were CYP2C9 inhib -28, CYP2C19 activ 1, Cav32 inh 1, CYP2C9 activ 1.3 and CYP2C19 inh 4.
CCCCC(=O)NC1=NC(=O)C(C)(C)S1 was read as CYP2C9 inhib -8, CYP2C19 activ 1.1, Cav32 inh -2, CYP2C9 activ 1.1 and CYP2C19 inh -8.
Fc1ccc(Cn2nnnc2CN2CCc3ccccc3C2)cc1 was read as CYP2C9 inhib 47, CYP2C19 activ 0.4, Cav32 inh -1.2, CYP2C9 activ 0.5 and CYP2C19 inh 58*.
Screening ON1C2CCCCC2N(O)C1c1c(F)c(F)c(F)c(F)c1F (centres undefined) returned CYP2C9 inhib -4, CYP2C19 activ 0.9, Cav32 inh 1.1, CYP2C9 activ 1 and CYP2C19 inh 13.
Screening Nc1nn(S(=O)(=O)c2cccc3nsnc23)cc1-c1ccc(Br)cc1 returned CYP2C9 inhib 100*, CYP2C19 activ 0, Cav32 inh -5.9*, CYP2C9 activ 0 and CYP2C19 inh 100*.
`O=C(Cc1ccc(NS(=O)(=O)c2ccc(F)cc2)cc1)NCc1ccccc1` gave CYP2C9 inhib 94*, CYP2C19 activ 0.2, Cav32 inh -5.2*, CYP2C9 activ 0.1 and CYP2C19 inh 76*.
